Test results: paper PMC5540273 (PLoS ONE, 2017)

The molecules below were run on TXK. Settings: concentration: 1 μM,replicates: in singlicate; n = 1.
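Also: KINOMEscan kinase panel screen.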

SMILES | %Inh
CN(c1cccc(CNc2nc(Nc3ccc4c(c3)CC(=O)N4)ncc2C(F)(F)F)c1)S(C)(=O)=O | 0%
CC(=O)Nc1ccc(-c2cc3ncnc(SCC(=O)O)c3s2)cc1 | 17%
COc1cccc(OC)c1C(=O)Nc1cccc(-c2nn3ccccc3c2-c2ccnc(Nc3cccc(F)c3)n2)c1 [GSK361065] | 6%
CC(C(=O)NC1CCN(c2ccnc(Nc3ccc(F)cc3)n2)C1)c1ccc(Cl)cc1 (stereo not shown) [GSK1379713] | 0%
Cc1ccc(CC(=O)N2CCc3cc(-c4cn(C)c5ncnc(N)c45)ccc32)cc1 [GSK2634758] | 8%
Cl.Nc1n[nH]c2cc(-c3ccccn3)ccc12 [GSK2189892] | 0%
Cl.c1ccc(Oc2ccc(Nc3ccnc4cc(-c5ccc(CN6CCNCC6)o5)ccc34)cc2)nc1 [GW567142] | 11%
c1ccc(Oc2ccc(Nc3ccnc4ccc(-c5ccccn5)cc34)cc2)cc1 [GW407034] | 27%
COc1cccc(C2=C(Nc3cccc(Cl)c3)C(=O)NC2=O)c1 [SB-341556] | 1%
C[C@@H](Oc1cc(-n2cnc3cc(-c4cnn(C)c4)ccc32)sc1C(N)=O)c1ccccc1Cl [GSK580432] | 44%
O=C(Nc1n[nH]c2cc(-c3ccco3)ccc12)C1CC1 [SB-737447] | 0%
COc1cc2nccc(Nc3ccc(Oc4ccccc4)cc3)c2cc1OC.Cl [GI261656] | 19%
CN(c1ccccc1CNc1nc(Nc2ccc3c(c2)CC(=O)N3)ncc1C(F)(F)F)S(C)(=O)=O | 0%
